# Experimental data: the supplement of paper PMC8728848
# Many of the other results were omitted from the sample, so the strongest signals are more common in it than they were.
# B1: EUL D1A second (Oryza sativa) (protein)
# chain: GAATACTIGGVPVHTVRVFSAAGEDYCLTVRNGTACLAPKNPRDDYQHWIKDMRHSNKIRDEEGYPAFALVNKVTGEAIKHSTGQGHPVKLVPYNPEYQDESVLWTESKDVGKGFRCIRMVNNIYLNFDAFHGDKDHGGIHDGTEIVLWKWCEGDNQRWKILPWILEQKLISEEDLNSAVDHHHHHH
# Tests used:
# Test in all cases: glycan array binding signal (z-score within array); higher = stronger binding
# Conditions in all cases: glycan notation: IUPAC condensed, linker removed
# [1] = target: Neu5Ac(a2-6)Gal(b1-4)GlcNAc(b1-3)Gal(b1-4)GlcNAc
# Method in brief: (§1)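 Columns mapping to the same glycan were averaged after glycan names were converted to IUPAC-condensed notation. The data come from 3228 arrays in the Consortium for Functional Glycomics database, limited to those with an available protein sequence. Binding is reported as a within-array Z-score averaged across arrays of one protein sequence and across linkers.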
# [2] = target: Neu5Ac(a2-6)Gal(b1-4)GlcNAc(b1-3)Gal(b1-4)GlcNAc(b1-3)Gal(b1-4)GlcNAc
# Method in brief: as §1
# [3] = target: Neu5Ac(a2-6)Gal(b1-4)GlcNAc(b1-3)[Neu5Ac(a2-6)Gal(b1-4)GlcNAc(b1-6)]GalNAc
# Method in brief: as §1
# [4] = target: Neu5Ac(a2-6)Gal(b1-4)GlcNAc(b1-6)[Gal(b1-3)GlcNAc(b1-3)]Gal(b1-4)Glc
# Method in brief: as §1
# [5] = target: Neu5Ac(a2-6)GlcNAc(b1-4)GlcNAc
# Method in brief: as §1
# [6] = target: Neu5Ac(a2-8)Neu5Ac(a2-3)[GalNAc(b1-4)]Gal(b1-4)Glc
# Method in brief: as §1
# Neu5Gc(a2-3)Gal(b1-4)Glc = target: Neu5Gc(a2-3)Gal(b1-4)Glc
# Method in brief: as §1
binder,measurement,setting,value
B1,glycan array binding signal (z-score),[1],0.827
same,glycan array binding signal (z-score),[2],-2.05
same,glycan array binding signal (z-score),[3],2.81
same,glycan array binding signal (z-score),[4],0.242
same,glycan array binding signal (z-score),[5],-0.238
same,glycan array binding signal (z-score),[6],0.083
same,glycan array binding signal (z-score),Neu5Gc(a2-3)Gal(b1-4)Glc,0.509
